Screens from PubChem BioAssay.
Only some compounds are listed: those with a hit (about 2.3% of all), similar ones and a draw of the others.
Mcl1 Noxa PPI: disrupts binding of human Mcl-1 to Noxa peptide; Q07820; TR-FRET Mcl-1/Noxa peptide binding, 2 h; inhibition, % at 21.7 µM; 220,000 tested, 1.5% active; AID 1022;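 active = compounds that cut the protein-peptide binding signal by more than 50% relative to plate controls in a single-dose test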;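 note: His-tagged Mcl-1 with rhodamine Noxa BH3 peptide and terbium anti-His antibody; 0% = Mcl-1 plus Noxa peptide wells and 100% = peptide-only wells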
Target sequence (Q07820 whole entry, looked up): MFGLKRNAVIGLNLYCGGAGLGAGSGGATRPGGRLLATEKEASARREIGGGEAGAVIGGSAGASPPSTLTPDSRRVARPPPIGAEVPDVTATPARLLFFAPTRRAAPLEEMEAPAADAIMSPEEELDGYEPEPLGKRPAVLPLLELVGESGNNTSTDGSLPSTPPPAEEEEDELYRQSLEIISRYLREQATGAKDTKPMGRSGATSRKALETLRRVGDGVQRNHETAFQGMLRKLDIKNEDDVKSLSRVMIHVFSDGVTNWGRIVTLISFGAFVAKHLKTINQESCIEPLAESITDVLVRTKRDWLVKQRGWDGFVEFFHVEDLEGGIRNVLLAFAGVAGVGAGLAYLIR
MCL1-BIM inh: inhibitors of human MCL1 binding to BIM-BH3 peptide. inhibition, % at 10.9 µM. GST-MCL1 / FITC-Bim-BH3 fluorescence polarization. 320,000 tested, 0.68% active;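 active = inhibition above the mean inhibition of all tested compounds plus 3 SD, set per campaign, cut at about 40% in these data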;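 note: 0% = DMSO wells and 100% = unlabeled Bim-BH3 peptide control; higher means more loss of mP so more displacement of Bim peptide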
Mcl-1 Bim block: disrupts Bim peptide binding to human Mcl-1. Q07820. Bead-based flow cytometry, Bim peptide-Mcl-1 binding. inhibition, % at 10 µM. 190,000 tested, 0.1% active; in the data active = inhibition above about 40%;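 note: 0% = no compound tracer wells and 100% = peptide blocker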
GLD-1 RNA inh: GLD-1-TGE RNA interaction inhibition (C. elegans) | 320,000 tested, 0.44% active | purified GLD-1 + fluorescein TGE RNA, fluorescence polarization | Q17339 | inhibition, % at 5.96 µM | AID 2280;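 active = percent inhibition above a per-plate cutoff, the plate mean of test compounds plus 3 SD, cut at about 30% in these data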;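 note: 0% = DMSO wells with GLD-1 and probe and 100% = wells lacking GLD-1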
BCLXL inh: blocks human Bcl-xL binding to Bim BH3 peptide. Q07817. GST-Bcl-xL / FITC-Bim BH3 peptide fluorescence polarization. inhibition, % at 10.9 µM. 320,000 tested, 0.7% active. AID 2129;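 active = inhibition above the mean of all tested compounds plus 3 SD, cutoff set per campaign, cut at about 30% in these data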;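 note: 0% = DMSO wells and 100% = unlabeled Bim-BH3 peptide competitor; inhibitors lower millipolarization by displacing the labeled peptide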
Target sequence (Q07817 whole entry, looked up): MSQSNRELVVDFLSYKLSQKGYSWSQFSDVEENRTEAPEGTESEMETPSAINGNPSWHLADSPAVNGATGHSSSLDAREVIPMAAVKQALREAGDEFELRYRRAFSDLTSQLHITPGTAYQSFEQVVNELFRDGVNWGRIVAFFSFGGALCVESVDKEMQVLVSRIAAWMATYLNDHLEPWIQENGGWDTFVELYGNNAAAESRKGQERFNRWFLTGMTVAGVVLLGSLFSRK
Mcl1 Bid PPI: disrupts binding of human Mcl-1 to Bid peptide; Q07820; TR-FRET Mcl-1/Bid-Dy647 peptide binding, 1536-well; inhibition, % at 21.7 µM; 220,000 tested, 0.97% active;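 active = compounds that cut the binding signal by more than half at the single screening dose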;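 note: His-tagged Mcl-1 with europium anti-His antibody binding Bid BH3 peptide; 0% = Mcl-1 plus peptide wells and 100% = peptide-only wells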
* marks the source's active call; other numbers are inactive results; / = not tested or not shown.

SMILES	Mcl1 Noxa PPI	MCL1-BIM inh	Mcl-1 Bim block	GLD-1 RNA inh	BCLXL inh	Mcl1 Bid PPI
O=S(=O)(Nc1nc2ccccc2nc1NCc1ccco1)c1ccc(Cl)cc1	22	13	-2	4	16	16
COc1cccc2sc3ccc(NCCC4CCCN4C)cc3c(=O)c12 (stereo unspecified)	/	30	/	36*	33*	/
CN(CC(=O)Nc1ccccc1Br)C(=O)c1ccccc1-c1nc2ccccc2s1	/	-2	/	8	1	/
Cc1ccc(C(=O)C(C(=O)/C=C/c2ccccc2)=C2SCCCS2)cc1	2	9	58*	0	6	3
Cc1nc2sccn2c1-c1nc(-c2cc3ccccc3o2)cs1	54*	0	6	1	3	50
CCOC(=O)C1(CCc2ccccc2)CCN(C(=O)c2cnc(C)cn2)CC1	-11	-3	-3	6	0	-15
Cc1ccc2[nH]c3c(c2c1)CN(C(=O)CN1CCCc2ccccc21)CC3	8	29	0	-8	33*	-6
COc1ccc(-n2nc(C(=O)NCC(=O)NCCCN3CCOCC3)c3ccccc3c2=O)cc1	/	-3	/	-1	-1	/
CN(C=[N+](C)C)c1cccc2c1C(=O)c1ccccc1C2=O	16	38	-1	18	35*	-23
O=C(CSc1nnc(COc2ccccc2Cl)o1)NC(=O)NCc1ccco1	81*	25	/	1	3	-40
Cc1cccc(C(=O)N2N=C(c3ccc(NS(C)(=O)=O)cc3)CC2c2cccs2)c1 (stereo unspecified)	/	6	/	-9	3	/
Cc1cc(C(=O)Nc2cccc(S(=O)(=O)N3CCCCC3)c2)c2ccccc2n1	65*	1	0	-1	1	-10
Cc1cc(C)n2nc(SC(C)C(=O)NC3CCCCC3C)nc2n1 (stereo unspecified)	/	-10	/	4	-3	/
COc1ccccc1C(NC(C)=O)c1cc(Cl)c2cccnc2c1O (stereo unspecified)	/	-2	/	-1	8	/
CCN1CCCC1CNc1ncnc2c1[nH]c1ccc(Cl)cc12 (stereo unspecified)	73*	3	-2	1	2	6
CCCNC(C)C(=O)Nc1ccccc1C (stereo unspecified)	-26	7	-1	-2	-2	-3
CCCC1=C(C(=O)OCC)C(c2ccc(O)cc2)n2ncnc2N1 (stereo unspecified)	67*	10	0	2	9	-46
Cc1cc(C)c2oc(C(=O)Nc3ccc(S(=O)(=O)Nc4nccs4)cc3)cc(=O)c2c1	83*	10	/	6	10	-152
O=[N+]([O-])c1c(NCCO)cc(N2CCCCCC2)c2nonc12	/	1	/	8	5	/
Cc1cccc(C)c1NC(=O)CNC(=O)c1ccc2ccccc2n1	/	1	/	-3	0	/
COc1cccc(CNC(=O)CCCCCn2c(=S)[nH]c3ccc(N4CCOCC4)cc3c2=O)c1	24	15	-2	3	7	9
C/C(CC(=O)Nc1ccc(F)cc1F)=N\NC(=O)C(=O)N1CCCCC1	/	8	/	12	0	/
O=c1cc(CN2CCOCC2)c2ccc(O)c(O)c2o1	/	6	/	-3	5	/
COc1cc(OC)c(NC(=O)Cc2cccs2)cc1Cl	/	1	/	-1	0	/
O=c1cc(-c2ccc([N+](=O)[O-])cc2)nc2cc(-c3ccc(Cl)cc3)[nH]n12	97*	-2	-4	8	3	87*
SMILES	Mcl1 Noxa PPI	MCL1-BIM inh	Mcl-1 Bim block	GLD-1 RNA inh	BCLXL inh	Mcl1 Bid PPI
O=C(NC1CCCC1)c1csc2c1CCCC2	11	5	3	9	2	100*
CCC(C)C(NC(N)=O)C(=O)Nc1ccc(C(=O)OC)cc1 (stereo unspecified)	2	-6	0	1	1	-27
Cc1ccc(NC(=O)c2cnc(SCC(=O)c3ccccc3)n(C)c2=O)cc1	/	8	/	-1	3	/
CN1CCc2c(sc3c2C(=O)NC(c2cccc(OC(=O)c4cccs4)c2)N3)C1 (stereo unspecified)	58*	-70	-1	-87	-34	-6
O=C1C(Cl)=C(N2CCOCC2)C(=O)N1CCc1ccccc1	0	4	1	5	1	-43
COc1cc(/C=N/Nc2nn3cnnc3c3ccccc23)ccc1O	68*	2	28	1	9	-8
CSCC[C@H](NC(=O)OC(C)(C)C)c1nnc(SCC(=O)N(C)C)o1	67*	-6	2	-3	1	-49
C/C(=N\NC(=O)c1cc(-c2cccc([N+](=O)[O-])c2)n[nH]1)c1ccccc1O	58*	18	0	13	-7	73*
Cc1cccc(C)c1OCC1CNC(=O)O1 (stereo unspecified)	/	-4	/	3	3	/
COc1ccc(N2CCN(CC(=O)Nc3sccc3C#N)CC2)cc1	24	10	-2	1	9	-50
O=C(NC1CC2CCCC(C1)N2C(=O)Nc1ccccc1F)C1CC1 (stereo unspecified)	/	5	/	0	9	/
CCOC(=O)CSC1=NC(=O)/C(=C\c2ccc(OC(C)=O)cc2)S1	60*	10	2	4	6	29
CN(C)C(=O)CSc1nnc([C@H](Cc2ccccc2)NC(=O)OC(C)(C)C)o1	-4	7	/	10	12	-12
N#C/C(=C\c1ccc([N+](=O)[O-])o1)C(=O)Nc1ccc(F)cc1	65*	28	1	29	41*	-51
O=c1c2cc(N3CCOCC3)ccc2[nH]c(=S)n1Cc1ccco1	58*	22	3	5	10	-99
CCOc1ccc2nc(C)cc(Nc3ccc(N4CCOCC4)cc3)c2c1	62*	-4	-2	6	3	-5
CCN(CC)C(=O)C1CCCN(Cc2cccc(F)c2)C1 (stereo unspecified)	34	7	-3	2	6	64*
COc1ccc(-c2cc(C(=O)Nc3ccc(O)cc3)c3ccccc3n2)cc1OC	32	8	/	6	7	54*
C(=C\c1ccco1)/c1ccc2ccccc2n1	74*	18	/	5	15	-87
COCCCn1c(=O)/c(=C\c2ccccc2OC(F)F)s/c1=C(/C#N)C(=O)NCCOC	0	5	/	2	6	-21
COc1ccccc1N1CCN(C2=Nc3cccc4cccc2c34)CC1	14	2	-2	8	3	-9
CCCCNC(=S)N(C)/N=C/c1sc(N2CCCCC2)nc1-c1cccs1	11	-3	-6	13	39*	-35
COc1ccc(S(=O)(=O)N(C)CC(=O)NCc2ccco2)cc1Cl	/	-5	/	4	0	/
O=C(Cc1cccs1)Nc1nc(-c2cccnc2)cs1	72*	19	/	-6	9	-63
